This is a sample that favours compounds with a hit; in the whole collection about 10% have one here.
GLS inh – blocks human kidney-isoform glutaminase activity; 410,000 tested, 0.21% active; O94925; Potency, µM (doses to about 45.5 µM), for the others: top-dose activity change, negative = inhibition, actives largely listed as inhibitors; GLS enzymatic activity, qHTS titration; note: potency is the fitted concentration of half-maximal effect; % is set by controls: 0 for no effect and ±100 for the full control effect
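Enzyme dispensed in phosphate buffer (45 mM, pH 8.2, 0.02% Tween-20), compounds pinned in, then 1 mM L-glutamine solution and the glutamate oxidase–HRP–Amplex Red mix added; fluorescence read immediately and again after 30 min at room temperature.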
JMJD2A Tudor inh – JMJD2A Tudor domain (human) inhibition; O75164; AlphaScreen JMJD2A-Tudor / H3K4me3 peptide binding; Potency, µM (top dose mostly 114 µM), for the others: at the top dose activity change, negative = inhibition, usual class: inhibitors; 390,000 tested, 4.4% active; note: potency is the fitted concentration of half-maximal effect; % is set by controls: 0 for no effect and ±100 for the full control effect; nearly all actives have a fitted effect of over 50% in size
BAZ2B inh – inhibitors of human BAZ2B bromodomain. Q9UIF8. AlphaScreen BAZ2B-H3K14Ac peptide displacement. Potency, µM (series often up to 114 µM), without a hit: at the highest dose activity change, negative = inhibition, actives largely listed as inhibitors. 360,000 tested, 4.4% active; note: potency is the fitted concentration of half-maximal effect; % is set by controls: 0 for no effect and ±100 for the full control effect; nearly all actives have a fitted effect of over 60% in size
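BAZ2B (50 nM) with biotin-H3(5-23)K14Ac peptide (50 nM) in PBS pH 7.4, 0.01% Tween-20, preformed 30 min, then compound 30 min at room temperature; top concentration 110uM. AlphaScreen streptavidin donor/nickel chelate acceptor beads (10 ug/mL final), 20 min dark, signal read.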
G9a inh – blocks human histone lysine methyltransferase G9a; Q96KQ7; G9a H3K9 monomethylation, AlphaScreen, 2 h; Potency, µM (doses to about 102 µM), for the others: top-dose activity, negative = inhibition, most hits filed as inhibitors; 350,000 tested, 8.8% active; note: potency is the fitted concentration of half-maximal effect; % is set by controls: 0 for no effect and ±100 for the full control effect; nearly all actives have a fitted effect of over 75% in size
Target sequence (Q96KQ7 913-1193 limits assumed): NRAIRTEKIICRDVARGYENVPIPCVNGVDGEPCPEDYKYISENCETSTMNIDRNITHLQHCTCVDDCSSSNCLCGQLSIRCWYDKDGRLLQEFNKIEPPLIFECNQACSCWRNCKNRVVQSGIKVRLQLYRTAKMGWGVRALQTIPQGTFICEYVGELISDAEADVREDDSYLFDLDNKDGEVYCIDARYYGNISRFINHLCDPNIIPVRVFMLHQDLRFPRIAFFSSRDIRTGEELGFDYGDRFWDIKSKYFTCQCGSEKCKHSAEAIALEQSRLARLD
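Quantitative HTS format: methyltransferase activity on a biotin-tagged H3K9 peptide is measured by AlphaScreen, using a rabbit anti-monomethyl-H3K9 antibody with streptavidin donor and anti-IgG acceptor beads. Final levels are 20 nM enzyme, 500 nM peptide, 20 uM SAM; 2 h RT.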
HP1b binding inh – HP1-beta chromodomain-methylated histone interaction inhibition. AlphaScreen HP1-beta / biotin-H3K9me3 peptide binding. Potency, µM (highest dose often 114 µM), for inactives: at the highest dose activity change, negative = inhibition, actives largely listed as inhibitors. 390,000 tested, 0.56% active; note: potency is the fitted concentration of half-maximal effect; nearly all actives have a fitted effect of over 70% in size
Target sequence (P83916 whole entry, looked up): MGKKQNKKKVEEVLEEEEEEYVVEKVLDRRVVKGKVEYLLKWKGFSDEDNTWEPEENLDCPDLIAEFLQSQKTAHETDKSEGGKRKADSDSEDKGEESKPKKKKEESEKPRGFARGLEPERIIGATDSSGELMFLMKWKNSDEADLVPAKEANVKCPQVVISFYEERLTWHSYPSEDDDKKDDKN
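HP1-beta protein (50 nM final) preincubated 30 min at room temperature with biotinylated H3(1-18)K9me3 peptide (50 nM) in PBS pH 7.4, 0.01% Tween-20, then compound added for 30 min. AlphaScreen streptavidin donor/nickel chelate acceptor beads (10 ug/mL final), 30 min dark, luminescence read.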
L3MBTL1 inh – blocks human L3MBTL1; Q9Y468; AlphaScreen L3MBTL1–H3K9me1 peptide binding; Potency, µM (highest dose often 57.1 µM), for inactives: at the highest dose activity, negative = inhibition, actives largely listed as inhibitors; 230,000 tested, 0.66% active; note: potency is the fitted concentration of half-maximal effect; % is set by controls: 0 for no effect and ±100 for the full control effect; nearly all actives have a fitted effect of over 60% in size
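L3MBTL1 (50 nM) pre-complexed 30 min with biotinylated H3(1-15)K9me1 peptide (75 nM), then compounds added for 30 min at room temperature; AlphaScreen streptavidin donor/nickel chelate acceptor beads (10 ug/mL final) read after 30 min dark incubation.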
JMJD2E inh-1 – blocks human JMJD2E demethylase activity; 130 tested, 89% active; JMJD2E demethylase, FDH-coupled NADH fluorescence; Potency, µM (series often up to 57 µM), inactives show top-dose activity, negative = inhibition, actives largely listed as inhibitors; shares compounds with BAZ2B inh; AID 493212
Target sequence (B2RXH2 1-337 limits assumed): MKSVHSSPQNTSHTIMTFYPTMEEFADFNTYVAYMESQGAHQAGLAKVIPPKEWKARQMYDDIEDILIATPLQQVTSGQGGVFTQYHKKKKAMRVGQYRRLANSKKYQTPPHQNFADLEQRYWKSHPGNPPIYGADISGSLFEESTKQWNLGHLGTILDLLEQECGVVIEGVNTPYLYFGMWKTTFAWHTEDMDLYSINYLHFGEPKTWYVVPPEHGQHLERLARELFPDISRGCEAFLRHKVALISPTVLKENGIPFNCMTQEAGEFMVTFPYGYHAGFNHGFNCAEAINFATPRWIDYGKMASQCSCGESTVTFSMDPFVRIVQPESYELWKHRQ
ME-1 prolif – reduces ME-1 leukemia cell proliferation; shares compounds with BAZ2B inh; ME-1 cell proliferation, ATP luminescence, 48 h; Potency, µM (top dose mostly 56.1 µM), for inactives: at the top dose activity change, negative = inhibition, usual class: inhibitors; 140 tested, 20% active; AID 504370
JMJD2E inh-2 – JMJD2E (human) demethylase inhibition, confirmation. shares compounds with JMJD2A Tudor inh. Recombinant JMJD2E, FDH-coupled NADH fluorescence (FDH is formaldehyde dehydrogenase). Potency, µM (doses to about 56.8 µM), for inactives: at the top dose activity change, negative = inhibition, most hits filed as inhibitors. 140 tested, 93% active
FDH inh – blocks Pseudomonas putida formaldehyde dehydrogenase, flagging JMJD2E artifacts; 140 tested, 10% active; FDH enzyme assay, NADH fluorescence kinetic; shares compounds with JMJD2A Tudor inh; Potency, µM (series often up to 56.7 µM), inactives show at the highest dose activity, negative = inhibition, hits mostly inhibitors
JMJD2E MS inh – human KDM4E demethylase inhibition; shares compounds with JMJD2A Tudor inh; recombinant JMJD2E demethylation, MALDI-TOF-MS; Potency, µM, usual class: inhibitors; 45 tested, 90% active;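 active = compounds whose IC50 for blocking JMJD2E demethylation is below 100 µM; inconclusive = dose dependent effect but IC50 above 100 µM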
An asterisk follows results filed as active; ? = inconclusive; . = no result shown; [ ] = dose if it differs, or a comment. Unless noted, calls come from the whole dose curve; as a rule, active = well fitted curve in the direction sought with a large enough effect; inconclusive = small, poorly fitted or top-dose-only effect, or another doubt; inactive = no such curve, though single readings can be large; an effect the other way counts as inactive or inconclusive.

SMILES | GLS inh | JMJD2A Tudor inh | BAZ2B inh | G9a inh | HP1b binding inh | L3MBTL1 inh | ME-1 prolif | others
NNC(=O)c1cc2ccccc2cc1O | 19.5% | -17.9% | 9.9% | 18.0%[59 µM] | 7.0% | 15.0% | .
CCc1cccc(NC(=O)CCCCCC2NC(=O)NC2C)c1 (configuration not stated) | 0.0% | 0.316µM* | 0.794µM* | 1.26µM* | 0.794µM* | . | -16.4%
O=C(O)c1cccnc1C(=O)O | 18.5% | 0.891µM* | 6.31µM* | 3.55µM* | 12.8% | ? | -12.9%
Cc1cccc(NC(=S)N(CCN(C)C)C(C)c2ccccn2)c1 (configuration not stated) | 26.6% | -10.4% | 56.2µM* | 21.8%[12.7 µM] | 25.1% | . | -7.8%[25.6 µM]
CC(C)Oc1ccc(CNC(=O)c2cccc(NC(=O)c3nsc4ccccc34)c2)cc1 | -0.3% | -7.8% | 5.3% | 2.7%[59 µM] | 28.6%[57 µM] | . | .
CC(C)c1c(O)ccc2c1CCC1[C@@](C)(C=O)CCC[C@@]21C (some centres not stated) | . | . | . | -3.2%[2.33 µM] | . | . | .
Cc1ccc(Cl)cc1NC(=S)N(CCN(C)C)C(C)c1ccccn1 (configuration not stated) | 9.0% | -2.5% | . | -26.1% | 20.7% | . | -6.5%[25.6 µM]
COCCCn1c(=O)/c(=C/c2ccccc2OC(F)F)s/c1=C(\C#N)C(=O)NCCOC | 5.6% | -17.2% | . | . | 5.4% | . | .
Cc1ccccc1Nc1c(-c2cccnc2)nc2ccc(Cl)cn12 | 26.3% | -4.8% | 0.8% | 7.0%[59 µM] | 55.8% | . | .
COc1ccc(NC(=O)CCc2c(C)nc3c(-c4ccccc4)c(C)nn3c2C)cc1Cl | 1.8% | 10.1% | 0.5% | -4.7%[59 µM] | 31.8% | . | .
O=C1CSC(=S)N1/N=C/c1ccc(O)c(O)c1O | ? | 3.16µM* | 2.82µM* | 1.26µM* | 1.78µM* | 1.12µM* | ?
CCNC(=O)/C(C#N)=C/c1c(N2CCN(c3ccccc3)CC2)nc2c(C)cccn2c1=O | -3.2% | ? | -1.5% | -13.2%[2.33 µM] | ? | . | .
O=C(O)CC(CC(=O)Nc1nncs1)c1ccccc1 (configuration not stated) | 9.2% | -8.4% | -6.6% | -3.0%[12.7 µM] | 13.2% | . | .
COc1cc(O)c2c(c1)oc(=O)c1c3cc(O)c(O)cc3oc21 | . | . | . | . | . | . | 31.6µM*
Brc1ccc(Cn2c(-c3ccc(Br)o3)nc3ccccc32)o1 | -2.5% | -21.4% | 12.6µM* | 39.8µM* | -8.0% | -29.0% | ?
Nc1nc(-c2ccccc2)c(N=Nc2cccnc2)s1 | 0.0% | -33.0% | 7.94µM* | 39.8µM* | ? | -33.6% | -5.2%[25.6 µM]
CCOC(=O)C1CCN(CC(=O)N2CCc3ccccc32)CC1 | 0.7% | -11.2% | 1.0% | 22.7% | -0.3% | . | .
O=C(O[C@@H]1OC2COC(=O)c3cc(O)c(O)c(O)c3-c3c(cc(O)c(O)c3O)C(=O)O[C@@H]([C@H]1O)[C@@H]2O)c1cc(O)c(O)c(O)c1 | 28.3% | . | 0.794µM* | 1.58µM* | -73.9% | 0.1µM* | ?
COCCSc1nnc(NC(=O)C2CCCO2)s1 (configuration not stated) | 13.6% | -6.2% | 11.9% | -6.3% | 23.8% | 11.3% | .
Oc1ccc(-c2nn[nH]n2)c2cccnc12 | . | 14.1µM* | . | . | . | . | . | JMJD2E inh-1=2.89µM*;JMJD2E inh-2=2.57µM*;FDH inh=-18.2%;JMJD2E MS inh=25.7*
O=C(NC(=S)NNC(=O)c1ccccc1O)c1ccco1 | 60.4% | 35.5µM* | ? | ? | 1.5% | -16.6% | ?
COc1ccc(Cl)cc1NC(=O)CN1C(=O)C(C)(C)c2cc(S(=O)(=O)N3CCCCC3)ccc21 | 0.7% | -13.2% | -0.2% | 6.7%[59 µM] | 6.9%[57 µM] | . | .
Nc1ccccc1OC1=NS(=O)(=O)c2ccccc21 | . | -9.9% | . | . | . | . | .
O=c1c2ccccc2n(Cc2ccccc2Cl)c(=O)n1CCc1ccccc1 | 6.1% | 30.7% | 7.4% | 47.3%[59 µM] | 44.5% | . | .
COc1cccc(-c2oc3ccc(C)cc3c(=O)c2O)c1 | 9.4% | 60.5% | 33.6% | 62.4%[59 µM] | 96.8% | . | .
SMILES | GLS inh | JMJD2A Tudor inh | BAZ2B inh | G9a inh | HP1b binding inh | L3MBTL1 inh | ME-1 prolif | others
Nc1c(C(=O)NCC2CCCO2)sc2nc3c(c(-c4ccco4)c12)CC/C3=C\c1ccco1 (configuration not stated) | ? | 2µM* | 8.91µM* | 8.91µM* | ? | 3.16µM* | ?
CCCCCCCCCCCCCCCCCCOC[C@H](COP(=O)([O-])OCC[N+](C)(C)C)OC(C)=O | . | . | . | 34.8%[59 µM] | . | . | .
Oc1cccc2cc(NCc3ccccc3F)cnc12 | . | . | . | . | . | . | . | JMJD2E inh-1=32.4µM*;JMJD2E inh-2=20.4µM*;FDH inh=-9.1%
COc1cccc2c1NC(C(=O)O)C1CC=CC21 (configuration not stated) | 2.82µM* | 8.91µM* | 3.55µM* | 2.51µM* | 20µM* | 1.26µM* | ?
COc1ccccc1OS(=O)(=O)c1ccc(NC(C)=O)cc1 | 5.3% | -18.9% | -5.9% | -4.1%[59 µM] | 21.4% | 5.1% | .
O=c1c(O)cccc2cc(O)c(O)c(O)c12 | 1.58µM* | 0.891µM* | 0.794µM* | 0.562µM* | ? | 0.562µM* | ?
Oc1cccc2cc(CNc3ccccc3F)cnc12 | . | . | . | . | . | . | . | JMJD2E inh-1=?;JMJD2E inh-2=3.24µM*;FDH inh=-18.2%
CCC(=O)N1CCc2cc(CNC(=O)Cc3ccc(F)cc3)ccc21 | -0.4% | -12.7% | -5.8% | 1.3%[59 µM] | 27.1% | . | .
